Experimental data taken from PubChem BioAssay AID1159580 (chemical genetic matrix, 2015).
Several values for one entry are separate records, joined by “and”; a condition that tells them apart may be missing. Identical values can stand only once. Screen size: about 5,500 compounds; about 2,000 (36%) were called active. Inconclusive results (about 18%) are left out. No stated cut-off is given here; in the data, active means normalized growth mostly below about 0.91 (no sharp cut-off); inconclusive means no clear call, values can overlap the other calls; inactive means mostly above about 0.92. The list shows a part of the results.

Test: chemical genetic growth profiling, strain panel (AID 1159580);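 further: tested at 20 µM; growth read once vehicle control cultures reached saturation at 30 °C; 1 = growth at the plate median or of vehicle wells; lower values mean less growth of the strain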
Conditions: S. cerevisiae deletion strains, growth OD

Measured: normalized growth

COC1(C)CCC2OC2(C)CCC2C1CC2(C)C (centres undefined)
inactive: locus YAL013W, strain DEP1, hits give low values 1 | locus YAL021C, strain ccr4, hits give low values 1 | locus YAL026C, strain drs2, hits give low values 1.03 | locus YAL030W, strain snc1, hits give low values 1.01 | locus YBL061C, strain skt5, hits give low values 1.01 | locus YBR009C, strain hhf1, hits give low values 0.991 | locus YBR021W, strain FUR4, hits give low values 1.02 | locus YBR023C, strain chs3, hits give low values 1 | locus YBR171W, strain sec66, hits give low values 1.02 | locus YBR229C, strain ROT2, hits give low values 1.01 | locus YBR231C, strain swc5, hits give low values 1.02 | locus YBR279W, strain paf1, hits give low values 0.998 | locus YCL011C, strain gbp2, hits give low values 1.01 | locus YCL016C, strain dcc1, hits give low values 1 | locus YCL029C, strain bik1, hits give low values 0.998 | locus YCL061C, strain MRC1, hits give low values 1 | locus YCL069W, strain vba3, hits give low values 1.02 | locus YCR088W, strain abp1, hits give low values 1.01 | locus YDL005C, strain med2, hits give low values 1.01 | locus YDL035C, strain GPR1, hits give low values 1.01 | locus YDL040C, strain nat1, hits give low values 1.01 | locus YDL074C, strain BRE1, hits give low values 1.01 | locus YDL101C, strain DUN1, hits give low values 1.02 | locus YDL134C, strain PPH21, hits give low values 1.04 | locus YDL185W, strain tfp1, hits give low values 1.01 | locus YDL192W, strain arf1, hits give low values 0.99 | locus YDR001C, strain nth1, hits give low values 1.01 | locus YDR069C, strain doa4, hits give low values 1.01 | locus YDR101C, strain arx1, hits give low values 0.993 | locus YDR137W, strain rgp1, hits give low values 1 | locus YDR150W, strain NUM1, hits give low values 0.98 | locus YDR159W, strain sac3, hits give low values 0.997 | locus YDR162C, strain NBP2, hits give low values 0.995 | locus YDR195W, strain ref2 1.02 | locus YDR297W, strain sur2, hits give low values 0.997 | locus YDR318W, strain mcm21, hits give low values 1.01 | locus YDR334W, strain swr1, hits give low values 1.02 | locus YDR335W, strain msn5, hits give low values 1.02 | locus YDR388W, hits give low values 1.01 | locus YDR392W, strain spt3, hits give low values 0.818 | locus YDR502C, strain sam2, hits give low values 1.04 | locus YEL003W, strain gim4, hits give low values 1.01 | locus YEL037C, strain rad23, hits give low values 1.01 | locus YEL061C, strain CIN8 (second series), hits give low values 1.02 | locus YER015W, strain faa2, hits give low values 1 | locus YER016W, strain bim1, hits give low values 1.01 | locus YER110C, hits give low values 1.02 | locus YER111C, strain swi4, hits give low values 1 | locus YER155C, strain BEM2 (second series), hits give low values 0.995 | locus YER155C, strain BEM2, hits give low values 0.996 | locus YER167W, strain BCK2, hits give low values 0.997 | locus YFR010W, strain ubp6, hits give low values 1.03 | locus YGL078C, strain dbp3, hits give low values 1.05 | locus YGL086W, strain mad1, hits give low values 1 | locus YGL167C, strain pmr1, hits give low values 1.01 | locus YGL173C, strain kem1, hits give low values 1.01 | locus YGL227W, strain vid30, hits give low values 1.01 | locus YGL240W, strain doc1, hits give low values 1 | locus YGL248W, strain PDE1, hits give low values 1.05 | locus YGL253W, strain hxk2, hits give low values 1.01 | locus YGR078C, strain PAC10, hits give low values 1.05 | locus YGR135W, strain pre9, hits give low values 1.06 | locus YGR252W, strain gcn5, hits give low values 1.03 | locus YHR013C, strain ard1, hits give low values 1.03 | locus YHR027C, strain rpn1, hits give low values 1.02 | locus YHR030C, strain SLT2, hits give low values 1.01 | locus YHR079C, strain IRE1 (second series), hits give low values 1 | locus YHR079C, strain IRE1, hits give low values 1.04 | locus YHR094C, strain hxt1, hits give low values 1.01 | locus YHR129C, strain ARP1, hits give low values 1.01 | locus YHR142W, strain chs7, hits give low values 1.03 | locus YHR200W, strain rpn10, hits give low values 1.02 | locus YIL066C, strain RNR3, hits give low values 1 | locus YIL073C, strain SPO22, hits give low values 1.06 | locus YIL125W, strain kgd1, hits give low values 0.981 | locus YIR030C, strain dcg1, hits give low values 0.999 | locus YJL092W, strain hpr5, hits give low values 1.01 | locus YJL095W, strain BCK1 (second series), hits give low values 1.01 | locus YJL095W, strain BCK1, hits give low values 1.11 and 1.04 | locus YJL115W, strain asf1, hits give low values 1.01 | locus YJL129C, strain trk1, hits give low values 1.01 | locus YJL134W, strain LCB3, hits give low values 1.01 | locus YJL154C, strain vps35, hits give low values 1.02 | locus YJL164C, strain tpk1, hits give low values 1.01 | locus YJL166W, strain qcr8, hits give low values 1.02 | locus YJL168C, strain set2, hits give low values 0.988 | locus YJL187C, strain SWE1 (second series), hits give low values 1.05 | locus YJL187C, strain SWE1, hits give low values 1 | locus YJR043C, strain POL32, hits give low values 0.99 | locus YJR066W, strain TOR1, hits give low values 0.962 | locus YKL009W, strain mrt4, hits give low values 1.04 | locus YKL068W, hits give low values 1 | locus YKL085W, strain MDH1 (second series), hits give low values 1 | locus YKL085W, strain MDH1, hits give low values 1 | locus YKL160W, strain elf1, hits give low values 1 | locus YKL190W, strain CNB1, hits give low values 1 | locus YKR001C, strain vps1, hits give low values 1.02 | locus YKR026C, strain gcn3, hits give low values 1.01 | locus YKR091W, strain srl3, hits give low values 1.01 | locus YLL001W, strain dnm1, hits give low values 0.989 | locus YLL026W, hits give low values 0.991 | locus YLL041C, strain sdh2, hits give low values 1.02 | locus YLR027C, strain aat2, hits give low values 0.993 | locus YLR039C, strain RIC1, hits give low values 1.06 | locus YLR058C, strain SHM2, hits give low values 1.03 | locus YLR102C, strain apc9, hits give low values 0.997 | locus YLR113W, strain HOG1, hits give low values 1.03 | locus YLR221C, strain rsa3, hits give low values 1.01 | locus YLR258W, strain gsy2, hits give low values 1.01 | locus YLR262C, strain YPT6 (second series), hits give low values 0.979 | locus YLR262C, strain YPT6, hits give low values 1.07 | locus YLR268W, strain sec22, hits give low values 0.983 | locus YLR320W, strain mms22, hits give low values 1 | locus YLR342W, strain FKS1, hits give low values 1 | locus YLR357W, strain rsc2, hits give low values 1.02 | locus YLR370C, strain arc18, hits give low values 1 | locus YLR371W, strain rom2, hits give low values 1.01 | locus YLR384C, strain iki3, hits give low values 1 | locus YLR418C, strain cdc73, hits give low values 1.04 | locus YML016C, strain PPZ1, hits give low values 1.02 | locus YML032C, strain rad52, hits give low values 1 | locus YML120C, strain ndi1, hits give low values 1.01 | locus YML124C, strain tub3, hits give low values 1 | locus YMR058W, strain fet3, hits give low values 1.01 | locus YMR078C, strain ctf18, hits give low values 1.01 | locus YMR125W, strain sto1, hits give low values 0.997 | locus YMR129W, hits give low values 1.01 | locus YMR205C, strain PFK2, hits give low values 0.981 | locus YMR223W, strain ubp8, hits give low values 1.01 | locus YMR231W, strain pep5, hits give low values 1 | locus YMR307W, strain GAS1, hits give low values 1.02 | locus YNL067W, strain RPL9B, hits give low values 1.04 | locus YNL071W, strain lat1, hits give low values 1.01 | locus YNL153C, strain GIM3, hits give low values 1.04 | locus YNL183C, strain NPR1, hits give low values 0.972 | locus YNL209W, strain ssb2, hits give low values 1.01 | locus YNL233W, strain BNI4, hits give low values 1.06 | locus YNL248C, strain rpa49, hits give low values 1.02 | locus YNL250W, strain rad50, hits give low values 1.03 | locus YNL271C, strain bni1, hits give low values 1.01 | locus YNL298W, strain CLA4, hits give low values 1.02 | locus YNL307C, strain MCK1, hits give low values 1.01 | locus YNL322C, strain KRE1 (second series), hits give low values 1.01 | locus YNR049C, strain mso1, hits give low values 1.01 | locus YNR052C, strain pop2, hits give low values 1.03 | locus YOL012C, strain htz1 1.84 | locus YOL147C, strain pex11, hits give low values 1.01 | locus YOR001W, strain rrp6, hits give low values 1.02 | locus YOR061W, strain CKA2, hits give low values 1.01 | locus YOR069W, strain VPS5, hits give low values 1.01 | locus YOR070C, strain gyp1, hits give low values 1.02 | locus YOR080W, strain dia2, hits give low values 1 | locus YOR083W, strain WHI5, hits give low values 0.996 | locus YOR106W, strain vam3, hits give low values 1.01 | locus YOR136W, strain idh2, hits give low values 1.01 | locus YOR144C, strain elg1, hits give low values 0.994 | locus YOR184W, strain ser1, hits give low values 0.976 | locus YOR231W, strain MKK1, hits give low values 1.07 | locus YOR265W, strain rbl2, hits give low values 1.02 | locus YOR270C, strain vph1, hits give low values 1.15 | locus YOR290C, strain snf2, hits give low values 1.02 | locus YOR316C, strain cot1, hits give low values 1.01 | locus YPL051W, strain arl3, hits give low values 0.976 | locus YPL055C, strain LGE1, hits give low values 1 | locus YPL078C, strain atp4, hits give low values 1.01 | locus YPL106C, strain sse1, hits give low values 1.01 | locus YPL240C, strain hsp82, hits give low values 1.01 | locus YPL241C, strain CIN2, hits give low values 0.993 | locus YPL256C, strain CLN2, hits give low values 1.03 | locus YPR119W, strain clb2, hits give low values 1 | locus YPR141C, strain kar3, hits give low values 1.02 | locus YPR163C, strain tif3, hits give low values 1 | locus YPR167C, strain met16, hits give low values 1.01 | strain wtn01, hits give low values 0.986
